Screening results: PubChem, several laboratories
GLD-1 TGE inh = GLD-1-TGE RNA interaction inhibition (C. elegans); Q17339; purified GLD-1 + fluorescein TGE RNA, fluorescence polarization; inhibition, % at 5.96 µM; actives 0.44% (n = 320,000);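 active = percent inhibition above a per-plate cutoff, the plate mean of test compounds plus 3 SD, cut at about 30% in these data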;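 note: 0% = DMSO wells with GLD-1 and probe and 100% = wells lacking GLD-1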
Bim-Mcl-1 = human Bim-Mcl-1 interaction inhibition; Q07820; Bead-based flow cytometry, Bim peptide-Mcl-1 binding; inhibition, % at 10 µM; actives 0.1% (n = 190,000); in the data active = inhibition above about 40%;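 note: 0% = no compound tracer wells and 100% = peptide blocker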
Target sequence (Q07820 whole entry, looked up): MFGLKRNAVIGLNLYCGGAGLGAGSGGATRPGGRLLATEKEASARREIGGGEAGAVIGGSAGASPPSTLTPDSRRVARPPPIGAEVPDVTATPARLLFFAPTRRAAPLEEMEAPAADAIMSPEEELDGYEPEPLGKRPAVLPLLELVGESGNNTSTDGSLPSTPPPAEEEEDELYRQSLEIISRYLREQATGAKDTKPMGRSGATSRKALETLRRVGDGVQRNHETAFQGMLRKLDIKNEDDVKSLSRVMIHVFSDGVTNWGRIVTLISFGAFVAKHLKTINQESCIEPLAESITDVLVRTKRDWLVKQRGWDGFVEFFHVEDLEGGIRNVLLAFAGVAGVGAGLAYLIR
BCLXL inh = blocks human Bcl-xL binding to Bim BH3 peptide. Q07817. GST-Bcl-xL / FITC-Bim BH3 peptide fluorescence polarization. inhibition, % at 10.9 µM. actives 0.7% (n = 320,000). AID 2129;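 active = inhibition above the mean of all tested compounds plus 3 SD, cutoff set per campaign, cut at about 30% in these data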;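 note: 0% = DMSO wells and 100% = unlabeled Bim-BH3 peptide competitor; inhibitors lower millipolarization by displacing the labeled peptide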
Mcl1-Noxa inh = Mcl-1/Noxa interaction inhibition; TR-FRET Mcl-1/Noxa peptide binding, 2 h; inhibition, % at 21.7 µM; actives 1.5% (n = 220,000); AID 1022;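 active = compounds that cut the protein-peptide binding signal by more than 50% relative to plate controls in a single-dose test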;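 note: His-tagged Mcl-1 with rhodamine Noxa BH3 peptide and terbium anti-His antibody; 0% = Mcl-1 plus Noxa peptide wells and 100% = peptide-only wells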
MCL1-BIM inh = disrupts human MCL1 binding to BIM-BH3 peptide; Q07820; GST-MCL1 / FITC-Bim-BH3 fluorescence polarization; inhibition, % at 10.9 µM; actives 0.68% (n = 320,000); AID 2057;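 active = inhibition above the mean inhibition of all tested compounds plus 3 SD, set per campaign, cut at about 40% in these data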;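 note: 0% = DMSO wells and 100% = unlabeled Bim-BH3 peptide control; higher means more loss of mP so more displacement of Bim peptide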
Mcl1-Bid inh = disrupts binding of human Mcl-1 to Bid peptide | inhibition, % at 21.7 µM | TR-FRET Mcl-1/Bid-Dy647 peptide binding, 1536-well | Q07820 | actives 0.97% (n = 220,000);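 active = compounds that cut the binding signal by more than half at the single screening dose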;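 note: His-tagged Mcl-1 with europium anti-His antibody binding Bid BH3 peptide; 0% = Mcl-1 plus peptide wells and 100% = peptide-only wells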
Starred values were filed as active, the others as inactive; nt = no result given. Sampled rows, rich in hits. Any-hit rate of the full collection: about 2.3%.

SMILES	GLD-1 TGE inh	Bim-Mcl-1	BCLXL inh	Mcl1-Noxa inh	MCL1-BIM inh	Mcl1-Bid inh
Cc1ccc(SC2=C(Sc3ccc(C)cc3)C(=O)c3ccccc3C2=O)cc1	1.1	nt	16.3	68.6*	31.3	1.1
CNC(=S)N(CCc1ccc(S(N)(=O)=O)cc1)C1CC(=O)N(c2ccccc2F)C1=O (centres undefined)	-3.3	0.0	-6.3	44.7	-2.4	60.9*
CCO[C@H]1OC(C(=O)N2CCCCCCC2)=C[C@@H](C)[C@@H]1CCCO	1.1	0.0	1.7	-16.0	2.2	-11.3
CC(OC(=O)c1cccc([N+](=O)[O-])c1)C(=O)NCc1ccc2c(c1)OCO2 (centres undefined)	2.0	nt	3.3	nt	-2.6	nt
Cc1cccn2c(=O)c3cc(C(=O)NCc4ccco4)c(=N)n(CCOCCO)c3nc12	23.8	4.0	55.2*	33.4	43.2*	-49.0
CCC(C)(O)c1[nH]c2ccc(C(=O)OC)cc2c1C (centres undefined)	2.2	nt	1.9	nt	-1.6	nt
COc1ccc(-c2csc(Cc3nnc4n3CCCCC4)n2)cc1OC	-1.2	2.0	1.1	62.5*	0.5	55.4*
C=CCOC(=O)/C=C/C(=O)NC(N)=O	-3.0	nt	6.6	38.5	8.5	75.4*
CC(=O)COc1ccc2c(c1C)O/C(=C\c1ccco1)C2=O	5.4	nt	14.2	nt	19.6	nt
O=C(Nc1ccc(-c2nc3cc(Cl)ccc3c(=O)o2)cc1)c1ccco1	6.6	-5.0	0.3	-20.2	0.1	71.5*
CS(=O)(=O)NN1C(=O)c2ccccc2NC1c1ccccc1 (centres undefined)	2.8	43.0*	6.8	-4.4	-0.2	-22.9
O=C(O)COc1ccccc1C(Nc1cccnc1)c1cc(Cl)c2cccnc2c1O (centres undefined)	nt	-2.0	nt	97.3*	nt	77.5*
CC(=O)Nc1sc(N/N=C\c2ccco2)nc1-c1cccs1	-8.0	-5.0	-4.0	73.5*	-21.6	-74.2
CSCCC(NC(=O)c1cccc([N+](=O)[O-])c1)C(=O)OCC(=O)N1CCCC1=O (centres undefined)	3.8	nt	-16.5	nt	-14.0	nt
Cc1ccc2c(c1)[C@H]1[C@H](CO2)[C@H](c2ccccc2)[C@]2(C)C(=O)N(Cc3ccc(Cl)cc3)CC(=O)N12	-3.6	nt	-5.3	nt	-8.9	nt
Cc1cc(C(=O)N2CCCC(CO)(Cc3ccc(F)cc3)C2)c(C)o1 (centres undefined)	6.8	nt	3.6	nt	-0.9	nt
Cc1ccc(C2C3=C(CCCC3=O)Nc3[nH]c(=S)[nH]c(=O)c32)cc1 (centres undefined)	2.5	-2.0	7.9	12.3	-3.3	-17.2
O=C(NCc1nnc(SCC(=O)N2CCN(c3ccccc3)CC2)o1)c1c(F)cccc1F	-2.9	nt	0.3	nt	-8.6	nt
FC(F)(F)c1cc(NC2CCCCC2)ccn1	-3.5	nt	8.0	nt	-1.4	nt
OCCN(CCO)c1nc(N2CCCCC2)c2nc(N(CCO)CCO)nc(N3CCCCC3)c2n1	154.9*	1.0	nt	6.8	nt	-19.8
COc1ccc(NC(=S)NC2CC3CCC(C2)N3Cc2ccco2)cc1 (centres undefined)	1.4	0.0	-3.5	-3.1	-3.0	-84.4
CNc1ccc(Br)cc(C(=O)/C=C/c2cccc(OC)c2)c1=O	20.4	8.0	3.3	80.7*	11.0	0.7
COc1ccc(C2N(C(=O)C(F)(F)F)C(C)CN2S(=O)(=O)c2ccc(C)cc2)cc1 (centres undefined)	3.2	nt	-2.0	nt	-6.2	nt
O=[N+]([O-])c1cc([N+](=O)[O-])c2cccnc2c1Oc1ccccc1O	6.0	0.0	11.4	92.5*	18.5	-58.9
CCN(CC)Cc1c(O)ccc2cc(-c3nc4ccccc4n3C)c(=O)oc12	-7.0	nt	36.2*	nt	29.5	nt
SMILES	GLD-1 TGE inh	Bim-Mcl-1	BCLXL inh	Mcl1-Noxa inh	MCL1-BIM inh	Mcl1-Bid inh
Cc1ccc(NC(=O)CNC(C)c2ccccc2)cc1 (centres undefined)	-0.1	nt	2.7	nt	4.5	nt
COc1ccc(-c2nnc3n2CCCCC3)cc1OC	5.4	nt	6.7	nt	1.1	nt
CCC1CSC(Nc2ccc(C(=O)/C=C/c3ccc(OC)c(OC)c3)cc2)=N1 (centres undefined)	2.5	0.0	5.1	67.7*	-1.5	-27.9
c1cc(C(c2nnnn2C2CCCCC2)N2CCN3CCCC3C2)ccn1 (centres undefined)	27.7	12.0	37.4*	-2.7	38.7	-24.7
CCn1c(CCNC(=O)c2ccc(OC)cc2)nnc1SCc1ccc(Cl)c(Cl)c1	5.8	0.0	6.0	19.7	7.7	-9.8
COC(=O)c1ccccc1NC(=O)c1ccc(COc2ccc3c(c2)CCC3)cc1	11.0	0.0	5.6	9.8	-0.3	57.8*
N/C(=N\OC(=O)CCC1CCCC1)c1ccncc1	3.0	95.0*	3.6	16.2	0.6	9.7
CCOC(=O)c1c(C)oc2c1c1c(c3ccccc32)OCN(Cc2cccnc2)C1	nt	1.0	nt	71.1*	nt	9.5
